The values below come from the supplement of paper PMC12350171.

Where a name gives a salt, the structure may show the parent alone. Values without a mark were called inactive.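 The calls were made as follows: active = AUC significantly below DMSO controls by Student t-fit with adjusted P under 0.01; inactive = not significantly reduced.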

The assay relates to Haemophilus parainfluenzae. Kind of assay: growth AUC normalised to DMSO control (fraction of control); higher = less growth inhibition, active = hit call of the paper. The following applies: 20 µM. In short, it runs like this: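 Pathogens passaged twice anaerobically were inoculated at a starting OD578 of 0.01 into pre-reduced mGAM plates with drug at 20 μM and 1% DMSO, sealed with breathable membranes. Haemophilus parainfluenzae medium was supplemented with hemin and NAD. OD578 was read hourly for 24 h, with three biological replicates. Growth-curve AUC was computed by the trapezoidal rule up to the exponential-to-stationary transition and normalised to DMSO controls on the same plate.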
As for `CN1CCCCC1CCN1c2ccccc2Sc2ccc([S+](C)[O-])cc21` (stereo unspecified) [Mesoridazine besylate], the “growth AUC normalised to DMSO control” value is 0.987.
The figure for `CCCN(CCC)CCc1cccc2c1CC(=O)N2` [Ropinirole hydrochloride] is 1; for `CC1CCc2c(N3CCC(O)CC3)c(F)cc3c(=O)c(C(=O)O)cn1c23` (stereo unspecified) [Nadifloxacin] it is 0.0309 (active); for `CC(=O)Oc1cc(C(C)C)c(OCCN(C)C)cc1C` [Moxisylyte hydrochoride] it is 0.995.
In the case of `CC(N/C(=N\C#N)Nc1ccncc1)C(C)(C)C` (stereo unspecified) [Pinacidil monohydrate], the “growth AUC normalised to DMSO control” value was 1.
The figure for `CCCN(CCC)C(=O)C(CCC(=O)O)NC(=O)c1ccccc1` (stereo unspecified) [Proglumide] is 1.03; for `COc1ccc(Cl)cc1C(=O)NCCc1ccc(S(=O)(=O)NC(=O)NC2CCCCC2)cc1` [Glibenclamide] it is 0.952; for `C1CCC(C(CC2CCCCN2)C2CCCCC2)CC1` (stereo unspecified) [Perhexiline maleate] it is 0.977.
As to `C#C[C@]1(O)CC[C@H]2[C@@H]3CCC4=CC(=O)CC[C@@H]4[C@H]3CC[C@@]21C` [Norethindrone], the “growth AUC normalised to DMSO control” value is 0.989.
The figure for `CC[C@H]1OC(=O)[C@H](C)[C@@H](O[C@H]2C[C@@](C)(OC)[C@@H](O)[C@H](C)O2)[C@H](C)[C@@H](O[C@@H]2O[C@H](C)C[C@H](N(C)C)[C@H]2O)[C@](C)(O)C[C@@H](C)C(=O)[C@H](C)[C@@H](O)[C@]1(C)O` [Erythromycin] is 0.028 (active); for `CN1C(C(=O)Nc2ccccn2)=C(O)c2ccccc2S1(=O)=O` [Piroxicam] it is 1.01.
With `CCN(CC)C(=O)N1CCN(C)CC1` [Diethylcarbamazine citrate] the figure was 0.978; with `CCCCNc1cc(C(=O)O)cc(S(N)(=O)=O)c1Oc1ccccc1` [Bumetanide], 0.991.
With `O=C(O)c1cccnc1Nc1cccc(C(F)(F)F)c1` [Niflumic acid] the figure was 1.02; with `Cc1ccc(NC(=O)c2ccc(CN3CCN(C)CC3)cc2)cc1Nc1nccc(-c2cccnc2)n1` [Imatinib], 1.09.
`NS(=O)(=O)c1cc(C(=O)O)c(NCc2ccco2)cc1Cl` [Furosemide]: the “growth AUC normalised to DMSO control” value is 1.
On to `CCCSc1ccc2[nH]c(NC(=O)OC)nc2c1` [Albendazole], for which the “growth AUC normalised to DMSO control” value is 1.08.
The figure for `CC[C@H]1OC(=O)[C@H](C)[C@@H](O[C@H]2C[C@@](C)(OC)[C@@H](O)[C@H](C)O2)[C@H](C)[C@@H](O[C@@H]2O[C@H](C)C[C@H](N(C)C)[C@H]2O)[C@](C)(O)C[C@@H](C)CN(C)[C@H](C)[C@@H](O)[C@]1(C)O` [Azithromycin] is 0.0436 (active).
The figure for `CC[C@H](C)C(=O)O[C@H]1CCC=C2C=C[C@H](C)[C@H](CC[C@@H]3C[C@@H](O)CC(=O)O3)[C@H]21` [Mevastatin] is 0.978; for `CN(C/C=C/c1ccccc1)Cc1cccc2ccccc12` [Naftifine hydrochloride] it is 0.977; for `COc1cnc(NS(=O)(=O)c2ccc(N)cc2)nc1` [Sulfameter] it is 0.98.
On to `CC(CN(C)C)C(C)(O)Cc1ccc(Cl)cc1` (stereo unspecified) [Clobutinol hydrochloride], for which the “growth AUC normalised to DMSO control” value is 0.963.
Consider `CC(c1cc2ccccc2s1)N(O)C(N)=O` (stereo unspecified) [Zileuton], for which the “growth AUC normalised to DMSO control” value is 0.909.
The figure for `COCCCC/C(=N\OCCN)c1ccc(C(F)(F)F)cc1` [Fluvoxamine maleate] is 0.981; for `COC(=O)Nc1nc2cc(C(=O)c3ccccc3)ccc2[nH]1` [Mebendazole] it is 0.983; for `Cc1noc(NS(=O)(=O)c2ccc(N)cc2)c1C` [Sulfisoxazole] it is 0.939.
